Results as given in ChEMBL document CHEMBL2218924, “A broad activity screen in support of a chemogenomic map for kinase signalling research and drug discovery” (Biochem J, 2013).

Each compound was assayed against Receptor-interacting serine/threonine-protein kinase 2 (Homo sapiens) (UniProt O43353). Conditions: at 10 µM.
Chain of Receptor-interacting serine/threonine-protein kinase 2 (Homo sapiens) (O43353 whole entry): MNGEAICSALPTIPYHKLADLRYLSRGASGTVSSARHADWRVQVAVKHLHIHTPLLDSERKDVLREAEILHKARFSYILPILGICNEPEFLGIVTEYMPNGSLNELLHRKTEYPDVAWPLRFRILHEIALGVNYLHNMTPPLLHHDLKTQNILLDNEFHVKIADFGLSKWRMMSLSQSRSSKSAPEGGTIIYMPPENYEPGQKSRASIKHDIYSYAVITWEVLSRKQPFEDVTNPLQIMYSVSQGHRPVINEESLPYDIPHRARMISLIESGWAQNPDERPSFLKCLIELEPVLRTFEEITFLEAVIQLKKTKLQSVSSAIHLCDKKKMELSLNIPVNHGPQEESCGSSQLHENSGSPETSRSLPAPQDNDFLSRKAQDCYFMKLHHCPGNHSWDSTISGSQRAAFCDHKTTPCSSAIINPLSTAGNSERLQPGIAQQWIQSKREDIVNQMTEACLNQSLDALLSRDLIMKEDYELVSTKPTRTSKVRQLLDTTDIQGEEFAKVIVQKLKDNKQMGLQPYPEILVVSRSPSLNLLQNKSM

SMILES	residual activity
O=c1c(-c2ccc(F)cc2)c(-c2ccncc2)[nH]n1-c1ccc(Cl)cc1	19%
Oc1cccc(-c2nc(N3CCOCC3)c3oc4ncccc4c3n2)c1	86%
c1ccc(-c2cnc(Nc3ccc(OCCN4CCCC4)cc3)s2)cc1	17%
O=C(c1cc2cc(O)ccc2[nH]1)c1cc2cc(O)ccc2[nH]1	6%
COc1cc2c(cc1OC)-c1n[nH]c(Nc3cccc(F)c3)c1C2	17%
CCN1/C(=C/C(C)=O)Sc2ccc(OC)cc21	60%
O=C(Nc1ccc(Cl)cc1)c1ccccc1NCc1ccncc1	78%
NC(=O)c1ccc(-c2nc(-c3ccc4c(c3)OCCO4)c(-c3ccccn3)[nH]2)cc1	18%
O=c1cc(N2CCOCC2)oc2c(-c3ccccc3)cccc12	74%
COc1ccc(CNC(=O)Nc2ncc([N+](=O)[O-])s2)cc1	81%
O=C1NC(=O)C(c2cn(CCCO)c3ncccc23)=C1c1cnccn1	87%
CCCCc1c(-c2ccc(OC)cc2)[nH]c2nccnc12	82%
O=C1Nc2ccccc2/C1=C\c1c(Cl)[nH]c2ccccc12	60%
Nc1nc(Nc2ccc(S(N)(=O)=O)cc2)nn1C(=O)c1c(F)cccc1F	41%
CCN(CC)CCNC(=O)c1c(C)[nH]c(/C=C2\C(=O)Nc3ccc(Cl)cc32)c1C	27%
O=C1NC(=O)C(c2c[nH]c3ccccc23)=C1c1c[nH]c2ccccc12	74%
COc1ccc2c(c1)c(C1=C(c3c[nH]c4ccccc34)C(=O)NC1=O)cn2CCCN(C)C	64%
O=C1NC(=O)C(c2cn(CCCn3ccnc3)c3ccccc23)=C1Nc1ccccc1	77%
Nc1nccc(-c2c(-c3ccc(F)cc3)ncn2C2CCNCC2)n1	16%

Each compound was assayed against Rho-associated protein kinase 1 (Homo sapiens) (UniProt Q13464). Conditions: at 1 µM.
Chain of Rho-associated protein kinase 1 (Homo sapiens) (Q13464 2-1354 limits assumed): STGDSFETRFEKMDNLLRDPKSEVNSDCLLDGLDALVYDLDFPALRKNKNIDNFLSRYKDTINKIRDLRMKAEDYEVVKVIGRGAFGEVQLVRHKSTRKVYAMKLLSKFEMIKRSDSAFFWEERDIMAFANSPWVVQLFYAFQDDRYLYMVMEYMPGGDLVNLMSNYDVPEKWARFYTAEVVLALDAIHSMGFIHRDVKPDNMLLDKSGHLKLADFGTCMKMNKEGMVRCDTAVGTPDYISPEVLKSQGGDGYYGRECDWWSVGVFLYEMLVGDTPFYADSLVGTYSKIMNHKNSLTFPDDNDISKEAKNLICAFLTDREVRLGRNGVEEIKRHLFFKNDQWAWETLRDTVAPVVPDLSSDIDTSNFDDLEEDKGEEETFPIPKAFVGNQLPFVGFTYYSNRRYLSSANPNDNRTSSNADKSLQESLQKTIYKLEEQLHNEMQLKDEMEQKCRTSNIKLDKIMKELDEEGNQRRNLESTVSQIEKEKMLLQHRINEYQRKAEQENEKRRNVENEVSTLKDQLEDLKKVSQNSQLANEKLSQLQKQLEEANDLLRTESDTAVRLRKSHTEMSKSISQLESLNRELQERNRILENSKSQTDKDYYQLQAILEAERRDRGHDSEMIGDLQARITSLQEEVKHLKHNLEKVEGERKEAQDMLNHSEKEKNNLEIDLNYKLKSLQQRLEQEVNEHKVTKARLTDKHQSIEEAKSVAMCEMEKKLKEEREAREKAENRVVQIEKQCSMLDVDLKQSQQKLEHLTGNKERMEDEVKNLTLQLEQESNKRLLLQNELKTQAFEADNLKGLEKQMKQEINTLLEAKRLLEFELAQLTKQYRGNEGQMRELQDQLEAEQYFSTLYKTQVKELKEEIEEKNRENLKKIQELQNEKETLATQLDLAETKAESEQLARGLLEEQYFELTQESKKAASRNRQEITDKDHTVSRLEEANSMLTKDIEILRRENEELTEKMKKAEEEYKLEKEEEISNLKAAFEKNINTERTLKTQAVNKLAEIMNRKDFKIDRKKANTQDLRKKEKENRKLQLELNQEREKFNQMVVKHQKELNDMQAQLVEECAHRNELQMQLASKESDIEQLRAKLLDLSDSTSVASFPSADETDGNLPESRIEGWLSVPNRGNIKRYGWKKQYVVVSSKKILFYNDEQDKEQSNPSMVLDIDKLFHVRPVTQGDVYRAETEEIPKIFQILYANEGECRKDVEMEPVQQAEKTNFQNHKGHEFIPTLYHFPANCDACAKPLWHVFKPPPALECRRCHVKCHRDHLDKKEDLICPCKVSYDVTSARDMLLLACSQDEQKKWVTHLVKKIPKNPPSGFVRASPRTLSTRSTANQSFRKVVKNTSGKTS

SMILES	residual activity
O=c1c(-c2ccc(F)cc2)c(-c2ccncc2)[nH]n1-c1ccc(Cl)cc1	122%
Oc1cccc(-c2nc(N3CCOCC3)c3oc4ncccc4c3n2)c1	123%
NCCNc1ncc(C(N)=O)c(Nc2cccc(C(F)(F)F)c2)n1	104%
Cn1c2ccccc2c2c3c(c4c5ccccc5n(CCC#N)c4c21)CNC3=O	98%
COc1ccc(COc2ccc(Cc3cnc(N)nc3N)cc2OC)cc1	112%
O=C(Nc1nc2ccccc2n1CCN1CCOCC1)c1cccc([N+](=O)[O-])c1	109%
CN(C)S(=O)(=O)c1ccc2c(c1)/C(=C/c1cc3c([nH]1)CCCC3)C(=O)N2	132%
NC(=O)c1ccc(-c2nc(-c3ccc4c(c3)OCCO4)c(-c3ccccn3)[nH]2)cc1	118%
CCCCc1c(-c2ccc(OC)cc2)[nH]c2nccnc12	117%
O=C1Nc2ccccc2/C1=C\c1c(Cl)[nH]c2ccccc12	121%
Nc1nc(Nc2ccc(S(N)(=O)=O)cc2)nn1C(=O)c1c(F)cccc1F	65%
COc1ccc2c(c1)c(C1=C(c3c[nH]c4ccccc34)C(=O)NC1=O)cn2CCCN(C)C	105%
O=C1NC(=O)C(c2cn(CCCn3ccnc3)c3ccccc23)=C1Nc1ccccc1	120%
Nc1nccc(-c2c(-c3ccc(F)cc3)ncn2C2CCNCC2)n1	128%

What follows are compounds tested against Rho-associated protein kinase 1 (Homo sapiens) (UniProt Q13464). Conditions: at 10 µM.

SMILES	residual activity
Oc1cccc(-c2nc(N3CCOCC3)c3oc4ncccc4c3n2)c1	125%
c1ccc(-c2cnc(Nc3ccc(OCCN4CCCC4)cc3)s2)cc1	110%
NCCNc1ncc(C(N)=O)c(Nc2cccc(C(F)(F)F)c2)n1	103%
O=C(c1cc2cc(O)ccc2[nH]1)c1cc2cc(O)ccc2[nH]1	72%
Cn1c2ccccc2c2c3c(c4c5ccccc5n(CCC#N)c4c21)CNC3=O	97%
COc1ccc(COc2ccc(Cc3cnc(N)nc3N)cc2OC)cc1	120%
O=C(Nc1nc2ccccc2n1CCN1CCOCC1)c1cccc([N+](=O)[O-])c1	106%
CN(C)S(=O)(=O)c1ccc2c(c1)/C(=C/c1cc3c([nH]1)CCCC3)C(=O)N2	100%
N#C/C(=C\c1ccc(O)c(O)c1)C(=O)NCc1ccccc1	123%
O=S(=O)(NCCNC/C=C/c1ccc(Br)cc1)c1cccc2cnccc12	29%
CC(C)N(CCC(=O)c1ccc2ccccc2c1)Cc1ccccc1	133%
NC(=O)c1ccc(-c2nc(-c3ccc4c(c3)OCCO4)c(-c3ccccn3)[nH]2)cc1	90%
CCCCc1c(-c2ccc(OC)cc2)[nH]c2nccnc12	102%
Nc1nc(Nc2ccc(S(N)(=O)=O)cc2)nn1C(=O)c1c(F)cccc1F	16%
COc1ccc2c(c1)c(C1=C(c3c[nH]c4ccccc34)C(=O)NC1=O)cn2CCCN(C)C	124%
O=C1NC(=O)C(c2cn(CCCn3ccnc3)c3ccccc23)=C1Nc1ccccc1	121%
O=S(=O)(c1cccc2cnccc12)N1CCCNCC1	36%
Nc1nccc(-c2c(-c3ccc(F)cc3)ncn2C2CCNCC2)n1	121%

What follows are compounds tested against Rho-associated protein kinase 2 (Homo sapiens) (UniProt O75116). Conditions: at 1 µM.
Chain of Rho-associated protein kinase 2 (Homo sapiens) (O75116 whole entry, looked up): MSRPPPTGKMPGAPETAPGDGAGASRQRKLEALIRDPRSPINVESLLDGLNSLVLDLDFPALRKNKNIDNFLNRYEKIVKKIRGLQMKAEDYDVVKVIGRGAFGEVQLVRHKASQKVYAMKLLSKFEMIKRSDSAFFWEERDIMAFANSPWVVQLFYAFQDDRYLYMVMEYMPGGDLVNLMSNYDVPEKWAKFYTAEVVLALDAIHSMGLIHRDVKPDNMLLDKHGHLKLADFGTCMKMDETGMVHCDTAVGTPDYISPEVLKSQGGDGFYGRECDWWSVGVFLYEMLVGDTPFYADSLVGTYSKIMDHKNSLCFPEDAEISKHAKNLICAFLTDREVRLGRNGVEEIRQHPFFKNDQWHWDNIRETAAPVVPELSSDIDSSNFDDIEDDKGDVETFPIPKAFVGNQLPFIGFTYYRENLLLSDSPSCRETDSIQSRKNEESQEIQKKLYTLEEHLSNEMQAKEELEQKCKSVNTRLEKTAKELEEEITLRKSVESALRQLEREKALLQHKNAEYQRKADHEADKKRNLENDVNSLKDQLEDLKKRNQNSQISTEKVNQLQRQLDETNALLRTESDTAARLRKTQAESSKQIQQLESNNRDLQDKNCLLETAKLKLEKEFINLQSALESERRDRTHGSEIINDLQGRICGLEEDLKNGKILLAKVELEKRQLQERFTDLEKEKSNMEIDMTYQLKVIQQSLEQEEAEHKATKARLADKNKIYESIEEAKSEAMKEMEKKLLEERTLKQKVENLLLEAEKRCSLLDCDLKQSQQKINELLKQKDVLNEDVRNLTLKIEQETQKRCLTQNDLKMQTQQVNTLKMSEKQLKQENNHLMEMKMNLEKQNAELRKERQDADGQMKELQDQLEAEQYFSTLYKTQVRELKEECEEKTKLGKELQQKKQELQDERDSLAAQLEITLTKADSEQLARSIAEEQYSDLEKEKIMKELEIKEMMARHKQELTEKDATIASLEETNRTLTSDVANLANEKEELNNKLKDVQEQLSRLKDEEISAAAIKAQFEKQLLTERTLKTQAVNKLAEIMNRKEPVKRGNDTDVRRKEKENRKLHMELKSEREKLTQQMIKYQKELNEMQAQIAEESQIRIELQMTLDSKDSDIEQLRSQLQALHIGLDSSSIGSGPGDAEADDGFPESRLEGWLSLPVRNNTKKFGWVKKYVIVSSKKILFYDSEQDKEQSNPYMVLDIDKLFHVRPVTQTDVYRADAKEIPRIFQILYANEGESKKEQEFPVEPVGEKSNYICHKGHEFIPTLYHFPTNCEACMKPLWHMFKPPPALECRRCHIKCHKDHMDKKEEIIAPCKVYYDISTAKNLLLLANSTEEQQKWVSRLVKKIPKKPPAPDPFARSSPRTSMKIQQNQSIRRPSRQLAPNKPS

SMILES	residual activity
c1ccc(-c2cnc(Nc3ccc(OCCN4CCCC4)cc3)s2)cc1	110%
O=C(c1cc2cc(O)ccc2[nH]1)c1cc2cc(O)ccc2[nH]1	67%
Cn1c2ccccc2c2c3c(c4c5ccccc5n(CCC#N)c4c21)CNC3=O	43%
CN(C)S(=O)(=O)c1ccc2c(c1)/C(=C/c1cc3c([nH]1)CCCC3)C(=O)N2	99%
N#C/C(=C\c1ccc(O)c(O)c1)C(=O)NCc1ccccc1	103%
CCN1/C(=C/C(C)=O)Sc2ccc(OC)cc21	78%
O=c1cc(N2CCOCC2)oc2c(-c3ccccc3)cccc12	100%
CCCCc1c(-c2ccc(OC)cc2)[nH]c2nccnc12	79%
Nc1nc(Nc2ccc(S(N)(=O)=O)cc2)nn1C(=O)c1c(F)cccc1F	16%
O=S(=O)(c1cccc2cnccc12)N1CCCNCC1	25%
